In PubChem BioAssay (NCI):
This is part of a sample that, as a whole, favours compounds with a hit. Of some 83,000 tested, about 20% had one in any assay.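 Values shown are percent growth following 48 h exposure of cells in 96-well plates to a single concentration of compound; below 10 was considered active.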 Unmarked numbers belong to inactive results. The source made the active and inactive calls.

What was measured:
Test in all cases: NCI-60 one-dose screen, 48 h (100 = growth as untreated, 0 = no growth, -100 = all killed)
Conditions in all cases: 10 µM unless noted
NCI-H23 lung = tested on: NCI-H23 lung
NCI-H226 lung = tested on: NCI-H226 lung
NCI-H322M lung = tested on: NCI-H322M lung
HOP-62 NSCLC = tested on: HOP-62 NSCLC
NCI-H460 lung = tested on: NCI-H460 lung
HOP-92 NSCLC = tested on: HOP-92 NSCLC
NCI-H522 lung = tested on: NCI-H522 lung
A549/ATCC NSCLC = tested on: A549/ATCC NSCLC
786-0 renal = tested on: 786-0 renal
COLO 205 colon = tested on: COLO 205 colon

| SMILES | growth (NCI-H23 lung) | growth (NCI-H226 lung) | growth (NCI-H322M lung) | growth (HOP-62 NSCLC) | growth (NCI-H460 lung) | growth (HOP-92 NSCLC) | growth (NCI-H522 lung) | growth (A549/ATCC NSCLC) | growth (786-0 renal) | growth (COLO 205 colon) |
| --- | --- | --- | --- | --- | --- | --- | --- | --- | --- | --- |
| CCCCc1ccc(Nc2ccc(Nc3ccc(CCCC)cc3S(=O)(=O)O)c3c2C(=O)c2ccccc2C3=O)c(S(=O)(=O)O)c1 | 91.3% | 79.7% | 96.3% | 99.5% | 104% | 59.4% | 65% | 102% | 117% | 101% |
| Cc1c(C)c2c(c(C)c1OCC(=O)O)CC[C@@](C)(CCC[C@@H](C)CCC[C@@H](C)CCCC(C)C)O2 | -30.8% [50 µM] (active) | 2.79% [50 µM] (active) | 43.3% [50 µM] | 2.69% [50 µM] (active) | 3.28% [50 µM] (active) | -56.6% [50 µM] (active) | -4.29% [50 µM] (active) | -3.06% [50 µM] (active) | -46.4% [50 µM] (active) | -10.6% [50 µM] (active) |
| c1coc(-c2c3ccc(=[N+]4CCCCC4)cc-3oc3cc(N4CCCCC4)ccc23)c1 | -84.6% (active) | -86.1% (active) | -85.1% (active) | -81.1% (active) | -71.5% (active) | -68.1% (active) | -86.4% (active) | -57.9% (active) | -93.2% (active) | -70.1% (active) |
| O=C(/C=C/c1cccc(O)c1)c1cccc(-n2cc(-c3ccc4ccccc4c3)[nH]c2=O)c1 | 28.2% | 88.9% | 4.64% (active) | -20.9% (active) | -9.23% (active) | 42.6% | 75.9% | 61.8% | -87.9% (active) | -8.8% (active) |
| COc1ccc(-c2cc(-c3cc(OC)ccc3OC)nc(SCC(=O)c3ccccc3)c2C#N)cc1 | 92.7% | 84.4% | 103% | 89.9% | 102% | 92.3% | 79% | 92.7% | 109% | 97.8% |
| O=C(N/N=C/C=C/c1ccc([N+](=O)[O-])o1)c1cc2ccccc2cc1O | -54.6% (active) | -72.3% (active) | -6.76% (active) | -33.9% (active) | -14.3% (active) | -47.5% (active) | -62.9% (active) | 4.04% (active) | -18.4% (active) | -100% (active) |
| NNC(=O)c1nc(N)n(-c2ccc(S(N)(=O)=O)cc2)n1 | 97.2% | 98.7% | 97.3% | 90.6% | 105% | 74.2% | 80.3% | 97.1% | 95.7% | 103% |
| NS(=O)(=O)c1cnccc1Oc1cccc2cccnc12 | 90.9% | 97.3% | 99.6% | 86.8% | 108% | 78.4% | 95.7% | 94.6% | 97.7% | 103% |
| CCN(CC)CCCNc1ccc(Nc2ccc(OC)cc2)cc1 | 92.3% | 110% | 83.3% | 98.1% | 64.2% | 83.6% | 64% | 92.1% | 94.2% | 85.7% |
| CN(C)c1ccc(-c2cc(-c3ccc(Nc4nc(Nc5ccc(Cl)cc5)nc(Nc5ccc(Cl)cc5)n4)cc3)no2)cc1 | 45% | 87.1% | 65.2% | 63.6% | 27.1% | -11.5% (active) | 55.9% | 23.1% | 36.9% | 0.291% (active) |
| Cn1c(I)c(C#C[Si](C)(C)C)c(=O)n(C(=O)c2ccccc2)c1=O | 51.7% | 79.6% | 94.9% | 59.1% | 55.4% | -27.1% (active) | -66.2% (active) | 80% | -66.6% (active) | -7.64% (active) |
| CCN(CC)c1nc(SCC(=O)Nc2nc3ccc(C)cc3s2)nc(-c2ccccc2)c1C#N | 103% | 86.2% | 88.8% | 91.9% | 99.4% | 55.4% | 82.5% | 79.4% | 93.8% | 102% |
| CN(C)CCNc1nc2ccccc2c2c1c1c(n2Cc2ccccc2)-c2ccccc2C1=O | -74.8% (active) | -57.1% (active) | -79.5% (active) | -90.4% (active) | -98.6% (active) | -78.7% (active) | -69.2% (active) | -73% (active) | -89.6% (active) | -76.9% (active) |
